The campaign covered roughly 360,000 compounds. About 17,000 (4.7%) were called active. Not shown: some 5% with an inconclusive outcome. Only a selection was taken, and actives are over-represented in it overall. A number with no mark means an inactive call. No stated cut-off is given here; in the data, active means activity change below about -50%; inconclusive means mostly about -30% to -49%; inactive means weaker than that.
assay: qHTS for Inhibitors of Inflammasome Signaling: IL-1-beta AlphaLISA Primary Screen; conditions: THP-1 LPS/ATP IL-1B secretion, 16 h; at 57.5 µM, hits give low values
Summary of the method: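 THP-1 cells pretreated 1 hr with compounds (up to 57.5 uM final), then stimulated with LPS (250 ng/mL final) plus ATP (1.25 mM final); secreted IL-1B measured by AlphaLISA after 16 hr, decreased signal indicating inhibition.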
On the % scale 0 is the no-effect control and ±100 the full control effect.

In order of falling activity change:
1. O=C(N/N=C/c1cc([N+](=O)[O-])ccc1O)/C(=C\c1cccs1)NC(=O)c1ccccc1  245%
2. S=C(NN=Cc1ccccn1)Nc1ccccn1  68.2%
3. CCOCCCNC(=S)Nc1ccc2nc(N3CCN(CC)CC3)cc(C)c2c1  46.7%
4. OC(c1ccccc1)c1nc(-c2cnc3ccccc3c2)cs1 (configuration not stated)  32.8%
5. COc1ccc(C(=O)Nc2ccc3nc(N4CCCCC4)cc(C)c3c2)cc1OC  30.7%
6. CCNc1c(NS(=O)(=O)c2ccc(C3CCCCC3)cc2)c(=O)oc2ccccc12  29.7%
7. Cc1ccc(Cc2c(-c3ccc(C)cc3)nc3c4ccccc4ccn23)cc1  27.7%
8. CC(=O)c1cccc(NC(=S)N2CCCC2)c1  24.4%
9. CN1C[C@@H](CO)O[C@@H](n2cnc3c(N4CCN(CCO)CC4)ncnc32)C1  23.3%
10. CN(C)S(=O)(=O)c1cccc(NC(=O)Cc2ccsc2)c1  19.3%
11. CC1=C(C(=O)N(C)C)CC(CC(=O)NCCN2CCOCC2)C(=O)N1Cc1ccccc1 (configuration not stated)  17.7%
12. FC(F)(F)c1ccccc1Cc1c(-c2ccccc2)nc2c3ccccc3ccn12  14.3%
13. CCCCNC(=O)OC1CC2CC1[C@H]1CCCCN1C2=O (some centres not stated)  12.3%
14. Nc1[nH]c(C(=O)c2ccccc2)c(-c2ccc(Br)cc2)c1C(=O)NC1CC1  12%
15. CC(=O)N1C[C@@H](CO)[C@@H](N(C)C(=O)c2ccco2)C[C@H]1c1ccccc1  11.5%
16. Cc1cc(Cl)ccc1N1C(=O)CC(SCCC(=O)O)C1=O (configuration not stated)  9.22%
17. CCCN(CCC)c1nc2c(C)cccn2c(=O)c1/C=C1/SC(=S)N(Cc2ccco2)C1=O  8.74%
18. CCn1cc(CN2CCCC(CNS(=O)(=O)Cc3ccccc3)C2)cn1 (configuration not stated)  7.8%
19. CC(C)CN(C(=O)Cn1c(=O)cnc2ccccc21)C1CCS(=O)(=O)C1 (configuration not stated)  5.99%
20. CCOc1cc(/C=C2\C(=N)N3N=C(C)SC3=NC2=O)ccc1OCCOc1ccccc1  4.36%
21. C=CCSc1nnc(NC(=O)c2ccc(NC(C)=O)cc2)s1  1.35%
22. COc1cc(C(O)c2nc(-c3cccc(C(=O)O)c3)cs2)ccc1F (configuration not stated)  1.15%
23. Cc1ccc(Cc2c(-c3ccccc3)nc3ccc(Cl)cn23)cc1  1.06%
24. CC(OC(=O)c1ccccc1NCCO)C(=O)Nc1ccnn1C(C)C (configuration not stated)  0%
25. CSc1nsc(NC(=O)Nc2ccccc2)n1  0%
26. CC(=O)C1=CCC(c2ccccc2)N(S(=O)(=O)c2ccc(C)cc2)C1 (configuration not stated)  0%
27. COc1ccc(CCc2nnc(CCC(=O)NCc3cnn(-c4ccccc4C)c3)o2)cc1  0%
28. CCCCCn1nnnc1C1c2ccccc2C(=O)N1Cc1ccco1 (configuration not stated)  0%
29. Cc1ccc(-c2nn(-c3ccccc3)cc2C(=O)NCCCN2CCCC2=O)cc1  0%
30. O=C(Cc1ccc([N+](=O)[O-])cc1)NCCc1ccc2c(c1)OCO2  0%
31. Nc1nnnn1/N=C/c1cc([N+](=O)[O-])ccc1O  0%
32. Cc1cc(C)nc(SCC(=O)N(C)C)n1  0%
33. CN(c1ccccc1)S(=O)(=O)c1cccc(NC(=O)Cc2c(F)cccc2Cl)c1  0%
34. CN1OC[C@@H]2CN(S(=O)(=O)c3cccc(C(F)(F)F)c3)[C@H](c3ccc(-c4cc5ccccc5o4)cc3)C[C@@H]21  -0.573%
35. Cc1cc(N2CCN(C)CC2)nc2ccc(NC(=S)N3CCOCC3)cc12  -0.695%
36. COc1cc(C(=O)NCC2(c3ccccc3)CCCC2)ccc1OC(C)C  -0.814%
37. COc1ccc(Sc2ccc(NC(=O)c3cccc(Cl)c3)cc2C#N)cc1  -1.44%
38. CN(C)c1ccc(/C=N/Nc2cc(N3CCOCC3)nc(N3CCOCC3)n2)cc1  -1.5%
39. CSc1ccccc1C(=O)Nc1cccc(C(C)=O)c1  -2.09%
40. Cc1ccc(-c2nn(-c3ccccc3)cc2C(=O)Nc2cccc(S(=O)(=O)N3CCOCC3)c2)cc1  -2.09%
41. CCn1c(SCC(=O)N2CCCC2=O)nc2ccccc21  -4.32%
42. CCOC(=O)N1CCN(C(=O)CSc2nc(=O)n3cccc(C)c3n2)CC1  -6.68%
43. CCOc1ccc2nc(C(=O)N3CCCC(C)C3)sc2c1 (configuration not stated)  -10.2%
44. Fc1ccccc1/C=N/Nc1cc(N2CCCCC2)ncn1  -12%
45. CNc1cncc(-c2cccc(C(=O)N3CCOCC3)c2)n1  -12.2%
46. Cc1cc(C)nc(SCc2ccccc2C#N)n1  -12.7%
47. Cc1nnc(N(Cc2ccco2)C(=O)c2ccno2)s1  -16.2%
48. CCCNC(=O)c1cc(C2CCCCN2S(=O)(=O)c2ccc(C#N)cc2)on1 (configuration not stated)  -18.6%
49. Cc1ccc2nc(-c3ccco3)c(Cc3cccc(Cl)c3)n2c1  -21.3%

In the case of C=CCSc1nsc(NC(=O)Nc2cccc(C(C)=O)c2)n1, the activity change is reported as -100% (active).
In the case of CCSc1nsc(NC(=O)Nc2cccc(C(C)=O)c2)n1, the activity change is reported as -101% (active).
For CCOC(=O)CC1C(=O)NCCN1c1nc2c(C)cccn2c(=O)c1/C=C1\SC(=S)N(C(C)CC)C1=O (configuration not stated), the activity change was -79.5% (active).
With COc1ccc(C(=O)Nc2ccc(C3(C#N)CCCC3)cc2)cc1OC the activity change was -55% (active).
In the case of Cc1ccc(Cc2c(-c3ccco3)nc3ccc(Cl)cn23)cc1, the activity change is reported as -76.3% (active).
In the case of O=C(O)c1ccc(NC(=O)c2cn(-c3ccccc3)nc2-c2ccc(Cl)cc2)cc1, the activity change is reported as -53.3% (active).
With Cc1cc(N2CCOCC2)nc2ccc(NC(=S)N3CCN(Cc4ccccc4)CC3)cc12 the activity change was -70.6% (active).
For C(=N/Nc1cc(N2CCOCC2)nc(N2CCOCC2)n1)/c1ccccc1, the activity change was -78.9% (active).
In the case of O=[N+]([O-])c1ccc(O)c(/C=N/Nc2ccccc2[N+](=O)[O-])c1, the activity change is reported as -51.4% (active).
In the case of CCOc1cc(/C=C2\SC(N3CCCC(C)C3)=NC2=O)ccc1O (configuration not stated), the activity change is reported as -57.3% (active).
In the case of C=CS(=O)c1sc(Cl)c(N2CCOCC2)c1[N+](=O)[O-] (configuration not stated), the activity change is reported as -104% (active).
In the case of Cc1cc(C)nc(S/C=C/C(=O)c2ccccc2)n1, the activity change is reported as -104% (active).
For CN(c1ccccc1)S(=O)(=O)c1cccc(NC(=O)Cc2ccc(Cl)cc2)c1, the activity change was -55.5% (active).
